RGS4-Gao reg – modulates binding of RGS4 to human Galphao; P09471; Multiplexed bead flow cytometry; actives lie on both sides; binding response (% of control), % at 10 µM; 220,000 tested, 0.33% active; in the data active = binding response below about 49% or above about 150%; inactive = in between;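 note: fluorescent Galphao activated with aluminum fluoride binding bead-coupled RGS4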
Target sequence (P09471 whole entry, looked up): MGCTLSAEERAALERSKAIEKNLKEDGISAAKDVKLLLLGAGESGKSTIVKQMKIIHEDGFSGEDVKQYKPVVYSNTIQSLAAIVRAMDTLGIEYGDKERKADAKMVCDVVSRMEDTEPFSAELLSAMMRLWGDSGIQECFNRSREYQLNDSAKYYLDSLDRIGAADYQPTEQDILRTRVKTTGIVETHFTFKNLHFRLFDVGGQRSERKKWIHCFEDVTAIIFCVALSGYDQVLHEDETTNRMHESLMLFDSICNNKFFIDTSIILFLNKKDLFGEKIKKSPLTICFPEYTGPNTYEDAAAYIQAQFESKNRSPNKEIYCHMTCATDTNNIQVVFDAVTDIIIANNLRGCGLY
RGS8-Gao reg – regulators of human RGS8-Galphao interaction | P09471 | multiplexed bead flow cytometry, RGS8-Galphao binding; actives lie on both sides | response (percent of control binding), % at 10 µM | 220,000 tested, 0.34% active; in the data active = response below about 60% or above about 140%; inactive = in between;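 note: Galphao activated as the GDP aluminium fluoride complex binding bead-coupled RGS8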
RGS16-Gao – modulates binding between human RGS16 and Galphao. bead-based flow cytometry RGS16-Galphao binding, fluorescence; actives lie on both sides. binding response (% of control), % at 10 µM. 220,000 tested, 0.38% active; call rule not given here;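 note: Galphao activated by GDP with aluminum fluoride before binding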
Target sequence (O15492 whole entry, looked up): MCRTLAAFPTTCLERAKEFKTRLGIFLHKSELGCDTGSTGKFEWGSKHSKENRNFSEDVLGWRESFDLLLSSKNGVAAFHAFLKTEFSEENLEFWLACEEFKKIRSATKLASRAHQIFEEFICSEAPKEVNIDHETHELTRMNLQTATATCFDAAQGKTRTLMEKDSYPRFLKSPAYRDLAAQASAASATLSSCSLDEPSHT
Target sequence (P09471 whole entry, looked up): as the sequence (P09471 whole entry, looked up) above
Avidin bead fluor – avidin bead compound fluorescence profile; Avidin beads, compound fluorescence 488/530 nm, flow cytometry; hits give high values; fluorescence (KMESF) at 10 µM; 220,000 tested, 0.38% active; in the data active = fluorescence above about 47
GSH bead fluor – compound fluoresces at 488/530 nm on GSH beads. fluorescence (KMESF) at 10 µM. AID 1776. GSH beads flow cytometry, compound fluorescence 488/530 nm; hits give high values. 190,000 tested, 0.25% active; in the data active = fluorescence above about 89;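 note: glutathione beads carrying GST-tagged Bcl family fusion proteins plus one bare bead set; values are compound well signal with DMSO vehicle wells as background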
RGS7-Gao reg – human RGS7-Galphao interaction regulation; P09471; Multiplexed bead flow cytometry, RGS7-Galphao binding; actives lie on both sides; binding response (% of control), % at 10 µM; 220,000 tested, 0.35% active; in the data active = binding response below about 49% or above about 150%; inconclusive = no clear call, values can overlap the other calls; inactive = in between;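 note: fluorescent Galphao held in activated GDP-AlF4 state binding bead-coupled RGS7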
An asterisk follows results filed as active; ? = inconclusive; nt = no result shown; [ ] = another dose, or the depositor's remark. A selection: hits, their analogues and other compounds. The true share with any hit is near 1.2%.

SMILES	RGS4-Gao reg	RGS8-Gao reg	RGS16-Gao	Avidin bead fluor	GSH bead fluor	RGS7-Gao reg
O=S1(=O)[C@H]2CC3O[C@]2(C[C@@H]3c2ccc(F)cc2)CN1Cc1ccc(Cl)cc1	89.2	95.0	92.2	8	nt	?
COCCCNC(=O)CSC1=Nc2ccccc2C2=NC(Cc3c[nH]c4ccccc34)C(=O)N12 (stereo not drawn)	101.8	102.4	108.2	7	24	104.0
CNC(CC(=O)c1ccc([N+](=O)[O-])cc1)C(Cl)(Cl)Cl (stereo not drawn)	97.9	81.0	86.3	3	7	96.0
O=C(COC(=O)c1ccc(S(=O)(=O)NCc2ccco2)cc1)NC1CCCCC1	96.2	100.4	104.0	6	268*	94.3
COc1ccccc1N1CCN(C(=O)CCC(=O)O)CC1	104.1	101.5	102.0	20	12	98.9
O=P(CCCCCCCCCP(=O)(c1ccccc1)c1ccccc1)(c1ccccc1)c1ccccc1	98.6	95.1	96.6	8	31	94.4
CCCOC(=O)c1ccc(NC(=O)C2C3C=CC(O3)C2C(=O)O)cc1 (stereo not drawn)	116.0	119.0	179.4	4	244*	110.3
COc1ccc(-c2nnc(OCc3ccccc3)c3ccccc23)cc1	97.4	97.4	99.9	6	19	97.6
CCOC(=O)C1=C(N)OC2=C(C(=O)CCC2)C1c1ccccc1OC (stereo not drawn)	99.2	100.5	105.4	11	16	99.0
Cc1ccc(CS/C(Nc2ccccc2C)=C(\C#N)C(=O)NCc2ccco2)c(C)c1	100.1	100.2	98.6	10	14	100.3
Cc1cc(C)nc(NS(=O)(=O)c2ccc(NC(=S)NC(=O)CC(C)C)cc2)n1	207.7*[activator]	107.6	270.0*[activator]	118*	20	193.9*[activator]
COc1ccc(Cl)cc1N1C(=O)CC(N2CCc3ccccc32)C1=O (stereo not drawn)	91.5	94.0	98.0	7	264*	88.1
CC(=O)N1C(=O)N(C)C2C1N(C(C)=O)C(=O)N2C (stereo not drawn)	100.3	101.7	103.0	28	22	100.7
C=CCN1C(=O)S/C(=C/c2ccsc2)C1=O	105.5	91.5	72.8	4	108*	105.8
Cc1ccc(C)c(NC(=O)CSc2nc(C)cc(C)c2C#N)c1	101.3	101.9	96.4	6	21	99.9
Cc1nn(C(C)C(=O)O)c(=O)c2ccccc12 (stereo not drawn)	94.2	90.0	66.6	5	8	95.3
CC1Cc2ccccc2N1C(=O)C1CCCCN1S(=O)(=O)c1ccccc1 (stereo not drawn)	87.5	93.2	73.9	18	12	89.5
COc1ccc(/C=N/n2c(C)cc(C)c(C(N)=O)c2=O)cc1	93.3	95.2	98.8	7	255*	91.8
CC(C)NC(=O)CSCc1c(F)cccc1Cl	93.7	98.3	95.7	5	121*	97.9
Cc1ccc2c(c1)CCCN2C(=O)c1ccncc1	102.5	96.7	101.8	131*	29	142.6
COc1ccc(S(=O)(=O)NC(CC(=O)NCC2CCCO2)c2ccco2)cc1 (stereo not drawn)	99.7	101.9	106.0	12	28	98.5
O=C(Oc1ccccc1)c1ccc2nsnc2c1	98.8	100.3	98.4	5	13	98.5
CCN(CC)C1=CC(=O)OC12CCCCC2	101.7	102.3	101.7	12	11	97.9
CCOC(=O)Nc1ccc(C)cc1NC(=O)OCC	99.3	102.5	102.3	46	13	105.0
CC(=O)Nc1ccc(S(=O)(=O)N2CCOCC2)cc1	77.9	94.5	87.8	4	140*	79.5
SMILES	RGS4-Gao reg	RGS8-Gao reg	RGS16-Gao	Avidin bead fluor	GSH bead fluor	RGS7-Gao reg
CS(=O)(=O)N(Cc1ccccc1)c1ccc(C(=O)NCCSCc2ccco2)cc1	91.8	100.4	103.0	6	88*	95.8
Cn1cccc1/C=C1\SC(=S)N(NC(=O)c2ccccc2O)C1=O	99.4	100.7	91.2	9	nt	?
O=C(O)CC(=O)Nc1ccccc1C(=O)O	96.8	97.6	97.1	12	31	94.2
CCN(CC)c1ccc(NC(=O)Cn2nnc(-c3cccc(OC)c3OC)n2)c(C)c1	102.8	99.5	99.8	8	266*	95.1
CCOc1ccccc1C(=O)NC(CO)C(=O)O (stereo not drawn)	104.3	100.7	106.2	6	271*	102.1
CCn1c(SCC(=O)N2CCN(c3ccccc3)CC2)nnc1-c1ccncc1	98.2	98.7	95.4	4	148*	101.2
CCN1C(=O)S/C(=C/c2cn(C)c3ccccc23)C1=O	101.0	98.3	99.8	12	4	98.0
O=C(CSc1nnc(-c2ccncc2)n1-c1ccc(Cl)cc1)N1CCOCC1	107.3	98.1	104.4	77*	18	131.8
O=C(NC1CCS(=O)(=O)C1)C1C2CC3CC(C2)CC1C3 (stereo not drawn)	102.3	101.0	100.9	55*	59	119.1
NCCCC(=O)O	103.1	104.6	116.0	7	20	102.7
CS(=O)(=O)N1CCN(c2ccc([N+](=O)[O-])c(NCc3ccc(Cl)cc3)c2)CC1	100.7	101.8	104.5	15	99*	101.2
O=C(NC(=S)Nc1nc2ccccc2s1)c1cccs1	107.2	103.1	109.2	14	6	105.5
O=C(Nc1ccccc1)N(C1=NCCC1)c1ccccc1	103.8	101.2	102.8	5	nt	?
COc1ccccc1NC(=O)Cn1nnc2sc3c(c2c1=O)CC(C)(C)OC3	95.7	99.3	99.1	3	nt	?
O=C(O)CCNS(=O)(=O)c1ccccc1Br	103.2	110.3	123.8	9	12	104.0
CC(=O)c1ccc(NS(=O)(=O)c2ccccc2)cc1	106.0	101.2	102.7	49*	28	121.5
CCCc1nccn1S(=O)(=O)c1cc(OC)ccc1OC	100.8	101.0	102.1	8	249*	98.7
COc1cc2c(cc1OC)C(c1ccc(N(C)C)cc1)CC(=O)N2 (stereo not drawn)	92.4	99.3	87.8	13	15	91.1
CCOc1ccc(N2C(=O)CN(C)C2=S)cc1	104.8	102.8	103.6	13	13	102.3
O=C1/C(=C/c2ccsc2)N2CCC1CC2	98.1	100.8	97.8	7	nt	?
Cc1cccc(-n2nnnc2SCC(=O)c2cc(C)n(CC3CCCO3)c2C)c1 (stereo not drawn)	99.6	98.0	101.5	6	263*	99.0
COC(=O)c1ccccc1NC(=O)CSc1nc(O)cc(=O)n1C1CCCC1	102.8	102.0	99.7	54*	22	106.9
S=C1N(c2ccccc2)C(c2ccccc2)N2CCCN12 (stereo not drawn)	101.7	102.5	96.2	13	14	97.5
C/C(=N/NC(=O)c1cccs1)c1cccc(NC(=O)C2CC2)c1	96.7	100.4	95.5	nt	7	97.2

High-throughput results from PubChem.
